According to PubChem BioAssay (Tox21):
Inconclusive results are not listed. Active and inactive are the calls of the source. Unless noted, calls come from the whole dose curve; as a rule, active = well fitted curve in the direction sought with a large enough effect in the repeat runs; inconclusive = weak or mixed curves; inactive = no such curve, though single readings can be large; an effect the other way counts as inactive or inconclusive.

Key:
[1] = qHTS assay to identify small molecule antagonists of the TGF-beta/Smad signaling pathway - cell viability counter screen (AID 1346824); note: nearly all actives have a fitted effect of over 50% in size
Procedure, shortened: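 SBE-bla HEK 293T cells were plated overnight at 37 C, then given compounds in DMSO plus TGF-beta1 (added as 0.25 ng/mL solution) for 5 hr. After the bla read, CellTiter-Glo was added to the same wells and luminescence read after 30 min at room temperature.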

[2] = qHTS assay to identify small molecule agonists of the TGF-beta/Smad signaling pathway - cell viability counter screen (AID 1346829); note: top concentration of the series differs between compounds; nearly all actives have a fitted effect of over 45% in size
Procedure, shortened: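 After overnight seating at 37 C and 5% CO2, reporter cells got compounds for 5 hr and FRET substrate for 2 hr; cell viability then came from CellTiter-Glo luminescence.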

[3] = qHTS assay to identify small molecule agonists of the TGF-beta/Smad signaling pathway (AID 1346859; active = well fitted activation curve with a large enough effect in the signal ratio in the repeat runs, not every such curve was filed as active; the % refers to the signal ratio; note: series mostly up to about 77 µM)
Procedure, shortened: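 SBE-bla HEK293T cells plated overnight, then compound exposure for 5 h at 37 C. Beta-lactamase reporter read with LiveBLAzer B/G FRET substrate after 2 h at room temperature, fluorescence at 405 nm excitation, 460/530 nm emission.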

[4] = biological target: Thyrotropin-releasing hormone receptor (Homo sapiens) (UniProt P34981); test: qHTS assay to identify small molecule antagonists of the thyrotropin-releasing hormone receptor (TRHR) signaling pathway (AID 1346877; active = well fitted inhibition curve with a large enough effect in the repeat runs, not every such curve was filed as active; note: series mostly up to about 51 µM)
Sequence of Thyrotropin-releasing hormone receptor (Homo sapiens) (P34981 whole entry, looked up): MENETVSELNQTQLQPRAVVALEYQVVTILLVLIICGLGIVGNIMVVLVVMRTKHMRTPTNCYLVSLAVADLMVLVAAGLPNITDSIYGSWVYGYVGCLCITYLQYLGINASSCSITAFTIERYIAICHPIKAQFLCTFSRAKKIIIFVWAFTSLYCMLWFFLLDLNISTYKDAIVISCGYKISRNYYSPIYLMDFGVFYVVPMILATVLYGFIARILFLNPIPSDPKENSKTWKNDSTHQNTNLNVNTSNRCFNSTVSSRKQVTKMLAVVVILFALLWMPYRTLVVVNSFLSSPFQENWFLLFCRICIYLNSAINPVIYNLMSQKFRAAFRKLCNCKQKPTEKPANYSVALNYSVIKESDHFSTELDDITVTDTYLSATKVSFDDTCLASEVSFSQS
Procedure, shortened: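 Intracellular calcium fluorescence, read kinetically every second over 3 min, reports TRH-evoked signalling in HEK293 cells carrying TRHR. Test compounds were added 5 min ahead of a 1 nM TRH challenge.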

[5] = biological target: Thyrotropin-releasing hormone receptor (Homo sapiens) (UniProt P34981); test: qHTS assay to identify small molecule agonists of the thyrotropin-releasing hormone receptor (TRHR) signaling pathway (AID 1346891; calls by dose curve; note: series mostly up to about 58 µM)
Procedure, shortened: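 HEK293 cells expressing TRHR plated 18 h at 37 C/5% CO2, calcium dye-loaded 2 h at 37 C, then compound added (agonist mode); kinetic calcium fluorescence read 3 min at 1 s intervals; 15 concentrations in triplicate.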

[6] = Human pregnane X receptor (PXR) small molecule agonists, qHTS cell viability counter screen (AID 1346977); note: nearly all actives have a fitted effect of over 50% in size
Procedure, shortened: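 PXR-Luc HepG2 cells (2,000/well, 5% charcoal-stripped FBS) preincubated 5 hr, then exposed to compounds 24 hr at 37 C. Viability read in the same wells by CellTiter-Fluor fluorescence, reagent added at 23 hr, 1 hr incubation.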

[7] = Caspase-3/7 induction in HepG2 cells by small molecules, qHTS assay (AID 1346978); note: nearly all actives have a fitted effect of over 15% in size
Procedure, shortened: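 Wild-type HepG2 cells (2,000/well) were settled 5 h at 37 C, 5% CO2, then exposed to compounds in DMSO for 17 h. Caspase-3/7 activity was read by luminescence 30 min after adding Caspase-Glo 3/7 reagent at room temperature.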

[8] = Caspase-3/7 induction in CHO-K1 cells by small molecules, qHTS cell viability counter screen (AID 1346979); note: nearly all actives have a fitted effect of over 35% in size
Procedure, shortened: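 Wild-type CHO-K1 cells (1,500/well) treated with compound after 5 h plating; after 16 h at 37C, viability read as CellTiter-Fluor fluorescence following 1 h reagent incubation, in the same wells as the caspase read.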

[9] = Caspase-3/7 induction in CHO-K1 cells by small molecules, qHTS assay (AID 1346980); note: nearly all actives have a fitted effect of over 15% in size
Procedure, shortened: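 Wild-type cells were seeded at 1,500 per well and settled 5 hr at 37 C, 5% CO2, then exposed to DMSO-dissolved compounds for 17 hr. Caspase-Glo 3/7 reagent was added, and luminescence was read after 30min at room temperature.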

[10] = biological target: Cytochrome P450 2D6 (Homo sapiens) (UniProt P10635); test: Cytochrome P450 Family 2 Subfamily D Member 6 (CYP2D6) small molecule antagonists: luciferase reporter qHTS assay (AID 1671196); note: series mostly up to about 120 µM; nearly all actives have a fitted effect of over 50% in size
Sequence of Cytochrome P450 2D6 (Homo sapiens) (P10635 whole entry, looked up): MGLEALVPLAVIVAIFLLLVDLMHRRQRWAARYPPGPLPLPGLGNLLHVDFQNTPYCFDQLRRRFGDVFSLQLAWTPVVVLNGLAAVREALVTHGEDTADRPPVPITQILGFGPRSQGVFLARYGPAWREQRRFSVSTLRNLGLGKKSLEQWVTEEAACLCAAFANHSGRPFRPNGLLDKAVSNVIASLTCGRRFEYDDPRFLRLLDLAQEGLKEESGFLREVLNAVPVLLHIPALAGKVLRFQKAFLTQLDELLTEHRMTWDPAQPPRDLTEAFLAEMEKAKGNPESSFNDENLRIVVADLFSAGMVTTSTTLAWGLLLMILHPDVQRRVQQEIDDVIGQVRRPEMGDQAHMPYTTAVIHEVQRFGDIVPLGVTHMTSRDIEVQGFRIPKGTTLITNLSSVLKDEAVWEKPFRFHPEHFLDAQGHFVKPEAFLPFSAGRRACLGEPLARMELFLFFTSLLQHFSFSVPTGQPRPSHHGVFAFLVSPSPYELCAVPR
Procedure, shortened: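 Read-out is luminescence from luciferin formed by CYP2D6 turnover of a proluciferin substrate, recorded as relative luminescence units. Reactions ran 1 h at room temperature after NADPH regeneration solution was added.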

[11] = biological target: Cytochrome P450 2C19 (Homo sapiens) (UniProt P33261); test: Cytochrome P450 Family 2 Subfamily C Member 19 (CYP2C19) small molecule antagonists: luciferase reporter qHTS assay (AID 1671197); note: series mostly up to about 120 µM; nearly all actives have a fitted effect of over 65% in size
Sequence of Cytochrome P450 2C19 (Homo sapiens) (P33261 whole entry, looked up): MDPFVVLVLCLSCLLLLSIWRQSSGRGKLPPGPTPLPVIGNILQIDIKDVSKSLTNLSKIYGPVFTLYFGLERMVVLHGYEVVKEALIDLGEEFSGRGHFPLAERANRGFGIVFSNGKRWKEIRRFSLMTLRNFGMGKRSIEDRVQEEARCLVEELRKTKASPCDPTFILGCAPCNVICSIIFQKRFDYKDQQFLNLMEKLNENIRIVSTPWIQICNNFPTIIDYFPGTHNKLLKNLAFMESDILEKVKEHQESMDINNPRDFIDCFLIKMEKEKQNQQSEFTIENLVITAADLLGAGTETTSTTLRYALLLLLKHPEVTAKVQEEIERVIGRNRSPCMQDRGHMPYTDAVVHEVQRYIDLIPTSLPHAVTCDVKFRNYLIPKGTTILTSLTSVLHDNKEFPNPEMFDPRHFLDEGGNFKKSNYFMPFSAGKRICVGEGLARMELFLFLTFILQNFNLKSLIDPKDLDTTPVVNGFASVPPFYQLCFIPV
Procedure, shortened: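 Inhibition of CYP2C19 was scored from loss of luminescence in a P450-Glo proluciferin substrate assay, NADPH-started and run 1 h at 37C, with ketoconazole as positive control.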

[12] = biological target: Cytochrome P450 2C9 (Homo sapiens) (UniProt P11712); test: Cytochrome P450 Family 2 Subfamily C Member 9 (CYP2C9) small molecule antagonists: luciferase reporter qHTS assay (AID 1671198); note: series mostly up to about 120 µM; nearly all actives have a fitted effect of over 50% in size
Sequence of Cytochrome P450 2C9 (Homo sapiens) (P11712 whole entry, looked up): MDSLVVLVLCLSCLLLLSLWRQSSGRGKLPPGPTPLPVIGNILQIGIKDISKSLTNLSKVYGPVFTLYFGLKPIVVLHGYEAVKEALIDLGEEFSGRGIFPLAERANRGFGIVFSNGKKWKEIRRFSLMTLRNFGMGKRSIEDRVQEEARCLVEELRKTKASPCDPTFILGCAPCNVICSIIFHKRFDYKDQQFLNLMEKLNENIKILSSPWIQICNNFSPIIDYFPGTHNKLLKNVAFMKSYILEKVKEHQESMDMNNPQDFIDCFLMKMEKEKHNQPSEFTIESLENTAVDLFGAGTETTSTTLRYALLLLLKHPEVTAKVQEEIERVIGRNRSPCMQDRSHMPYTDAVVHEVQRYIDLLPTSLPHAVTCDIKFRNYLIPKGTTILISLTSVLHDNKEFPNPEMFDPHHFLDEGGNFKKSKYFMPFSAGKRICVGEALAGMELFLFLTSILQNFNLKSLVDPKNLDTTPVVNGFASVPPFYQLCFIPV
Procedure, shortened: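 CYP2C9 activity was measured with a P450-Glo proluciferin substrate. Enzyme–substrate mix was held with compound for 10 min at room temperature, then NADPH regeneration solution was added for 1 h at 37C. Luciferin product was read as luminescence.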

[13] = biological target: Voltage-gated inwardly rectifying potassium channel KCNH2 (Homo sapiens) (UniProt Q12809); test: Human Ether-a-go-go-Related Gene (hERG) channel small molecule antagonists: fluorescence cell-based qHTS assay (AID 1671200)
Sequence of Voltage-gated inwardly rectifying potassium channel KCNH2 (Homo sapiens) (Q12809 whole entry, looked up): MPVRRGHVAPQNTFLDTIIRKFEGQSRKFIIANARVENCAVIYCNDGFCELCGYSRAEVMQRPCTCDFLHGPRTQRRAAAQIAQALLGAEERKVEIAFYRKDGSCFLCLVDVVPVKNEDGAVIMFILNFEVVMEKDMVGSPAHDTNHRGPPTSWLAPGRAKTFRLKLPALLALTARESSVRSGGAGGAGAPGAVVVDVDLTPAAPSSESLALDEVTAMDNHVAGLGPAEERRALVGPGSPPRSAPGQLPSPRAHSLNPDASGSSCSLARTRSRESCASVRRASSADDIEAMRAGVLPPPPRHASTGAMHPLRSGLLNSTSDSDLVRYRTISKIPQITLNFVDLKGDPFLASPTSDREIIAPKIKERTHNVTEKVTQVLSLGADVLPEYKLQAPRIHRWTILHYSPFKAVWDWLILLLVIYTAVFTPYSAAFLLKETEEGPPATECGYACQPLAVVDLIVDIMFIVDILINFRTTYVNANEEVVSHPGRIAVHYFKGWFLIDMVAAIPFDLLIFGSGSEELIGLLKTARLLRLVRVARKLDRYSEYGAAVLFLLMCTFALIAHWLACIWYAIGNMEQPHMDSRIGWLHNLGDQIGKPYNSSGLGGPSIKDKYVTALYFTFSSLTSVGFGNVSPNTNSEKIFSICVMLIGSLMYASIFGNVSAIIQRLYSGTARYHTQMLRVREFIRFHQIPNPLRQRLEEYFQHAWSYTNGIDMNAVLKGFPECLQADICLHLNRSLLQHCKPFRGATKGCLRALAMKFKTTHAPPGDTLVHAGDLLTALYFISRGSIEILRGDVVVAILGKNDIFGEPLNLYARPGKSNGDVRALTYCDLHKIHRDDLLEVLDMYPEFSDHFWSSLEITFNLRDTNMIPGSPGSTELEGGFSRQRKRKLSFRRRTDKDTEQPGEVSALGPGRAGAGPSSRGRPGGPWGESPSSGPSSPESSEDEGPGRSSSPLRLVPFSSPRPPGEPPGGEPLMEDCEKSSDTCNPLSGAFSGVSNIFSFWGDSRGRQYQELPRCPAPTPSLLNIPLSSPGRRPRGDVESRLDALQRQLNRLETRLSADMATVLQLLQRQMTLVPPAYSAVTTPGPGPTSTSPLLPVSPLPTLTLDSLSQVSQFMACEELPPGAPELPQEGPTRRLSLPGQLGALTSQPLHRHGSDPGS
Procedure, shortened: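 hERG-U2OS cells plated overnight at 37 C, loaded with FluxOR II dye 1 h at RT in dark; after 10 min, thallium stimulus added. Fluorescence (480/540 nm) read kinetically for 2 min at 1 s intervals.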

[14] = biological target: Cytochrome P450 3A4 (Homo sapiens) (UniProt P08684); test: Cytochrome P450 Family 3 Subfamily A Member 4 (CYP3A4) small molecule antagonists: luciferase reporter qHTS assay (AID 1671201)
Sequence of Cytochrome P450 3A4 (Homo sapiens) (P08684 whole entry, looked up): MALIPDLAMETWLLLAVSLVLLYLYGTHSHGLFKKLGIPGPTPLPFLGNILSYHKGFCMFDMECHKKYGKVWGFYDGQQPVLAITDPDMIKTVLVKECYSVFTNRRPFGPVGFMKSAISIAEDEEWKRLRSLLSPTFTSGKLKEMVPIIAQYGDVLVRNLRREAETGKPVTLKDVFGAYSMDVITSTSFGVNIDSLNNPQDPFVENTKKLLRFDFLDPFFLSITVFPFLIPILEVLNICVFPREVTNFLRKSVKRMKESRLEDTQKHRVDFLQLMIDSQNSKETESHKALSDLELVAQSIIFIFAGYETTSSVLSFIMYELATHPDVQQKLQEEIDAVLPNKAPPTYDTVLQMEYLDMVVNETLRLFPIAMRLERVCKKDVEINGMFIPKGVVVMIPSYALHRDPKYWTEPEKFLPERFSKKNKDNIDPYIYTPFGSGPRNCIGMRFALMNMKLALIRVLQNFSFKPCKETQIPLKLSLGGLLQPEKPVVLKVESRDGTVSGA
Procedure, shortened: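 P450-Glo CYP3A4 luminescent assay: compounds preincubated 10 min at room temperature with enzyme and proluciferin substrate, NADPH regeneration added, 1 h room-temperature reaction, stopped with luciferin detection reagent; luminescence read after 20 min. Ketoconazole positive control.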

[15] = biological target: Nuclear receptor subfamily 1 group I member 2 (Homo sapiens) (UniProt O75469); test: Human pregnane X receptor (PXR) small molecule agonists, qHTS assay (AID 1346982); note: nearly all actives have a fitted effect of over 35% in size
Sequence of Nuclear receptor subfamily 1 group I member 2 (Homo sapiens) (O75469 whole entry, looked up): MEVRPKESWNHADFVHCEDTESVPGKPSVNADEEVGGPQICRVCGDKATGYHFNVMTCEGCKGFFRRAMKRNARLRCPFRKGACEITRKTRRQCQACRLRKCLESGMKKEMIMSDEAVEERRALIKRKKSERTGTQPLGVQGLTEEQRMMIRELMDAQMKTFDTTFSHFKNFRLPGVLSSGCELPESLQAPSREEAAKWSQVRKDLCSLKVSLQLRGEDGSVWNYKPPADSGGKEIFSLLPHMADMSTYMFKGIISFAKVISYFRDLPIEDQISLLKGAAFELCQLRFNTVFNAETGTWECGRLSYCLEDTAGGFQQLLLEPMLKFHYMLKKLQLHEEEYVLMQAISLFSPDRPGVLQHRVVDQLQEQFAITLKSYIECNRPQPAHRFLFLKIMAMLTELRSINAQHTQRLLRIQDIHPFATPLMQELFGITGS
Procedure, shortened: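 Luciferase signal from ONE-Glo (30 min, room temperature) measured activation of hPXR-driven CYP3A4 reporter expression in PXR-Luc HepG2 cells treated with compounds for 24 hr at 37 C.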

[16] = Caspase-3/7 induction in HepG2 cells by small molecules, qHTS cell viability counter screen (AID 1346981); note: series mostly up to about 92 µM; nearly all actives have a fitted effect of over 30% in size
Procedure, shortened: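 HepG2, WT, 2,000 cells/well; 5 hr pre-incubation 37 C/5% CO2; compound pin-transferred from DMSO; 16 hr exposure; CellTiter-Fluor, 1 hr; fluorescence read.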

[17] = biological target: Cytochrome P450 1A2 (Homo sapiens) (UniProt P05177); test: Cytochrome P450 Family 1 Subfamily A Member 2 (CYP1A2) small molecule antagonists: luciferase reporter qHTS assay (AID 1671199)
Sequence of Cytochrome P450 1A2 (Homo sapiens) (P05177 whole entry, looked up): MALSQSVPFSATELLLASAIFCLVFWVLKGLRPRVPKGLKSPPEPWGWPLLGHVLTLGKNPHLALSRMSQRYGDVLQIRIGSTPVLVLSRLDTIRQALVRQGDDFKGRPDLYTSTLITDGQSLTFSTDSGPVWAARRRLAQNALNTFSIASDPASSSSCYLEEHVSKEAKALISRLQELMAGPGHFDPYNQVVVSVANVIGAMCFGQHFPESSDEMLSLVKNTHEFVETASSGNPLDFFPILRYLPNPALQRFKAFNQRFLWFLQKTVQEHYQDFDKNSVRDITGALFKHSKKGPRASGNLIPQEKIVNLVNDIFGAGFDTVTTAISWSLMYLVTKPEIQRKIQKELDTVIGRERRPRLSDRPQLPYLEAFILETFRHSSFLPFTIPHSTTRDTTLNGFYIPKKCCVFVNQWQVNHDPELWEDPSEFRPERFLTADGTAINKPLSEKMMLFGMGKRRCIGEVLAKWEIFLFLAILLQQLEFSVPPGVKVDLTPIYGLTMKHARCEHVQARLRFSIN
Procedure, shortened: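 P450-Glo CYP1A2, 1536-well qHTS: enzyme/proluciferin substrate + cpd (DMSO), 10 min RT; NADPH regen, 1 h RT; detection reagent, 20 min; luminescence, RLU.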

[18] = biological target: Nuclear receptor subfamily 1 group I member 2 (Homo sapiens) (UniProt O75469); test: CYP3A4 induction through human pregnane X receptor (PXR) by small molecules, qHTS assay (AID 1346984); note: nearly all actives have a fitted effect of over 40% in size
Procedure, shortened: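 Luminescence readout: luciferase signal after One-Glo (30 min, room temperature), following 3 h at 37C with 3uM final Luciferin-IPA P450 substrate. Cells were DPX-2 (HepG2, PXR/CYP3A4-luc co-transfected) dosed for 24 h.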

[19] = biological target: Nuclear receptor subfamily 1 group I member 2 (Homo sapiens) (UniProt O75469); test: Human pregnane X receptor (PXR) activation by small molecules, qHTS assay (AID 1346985); note: nearly all actives have a fitted effect of over 40% in size
Procedure, shortened: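 DPX-2 cells (HepG2 co-transfected with a PXR response element and a CYP3A4-promoter luciferase construct) were seeded at 2,000 per well, rested 5 hr at 37C, then exposed to DMSO-dissolved compounds for 24 hr. Activation was read as luciferase luminescence.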

Measured: Potency

CC(=O)CC(=O)OC(C)(C)C
inactive: [1] | [2] | [3] | [4] | [5] | [6] | [7] | [8] | [9] | [10] | [11] | [12] | [13] | [14]

CC(=O)O[C@H]1C[C@@H]2CC[C@@]1(C)C2(C)C
inactive: [1] | [2] | [3] | [4] | [5] | [6] | [7] | [8] | [9] | [15] | [11] | [12] | [13] | [14]

CC(O)CC(C)O (centres undefined)
inactive: [1] | [2] | [3] | [4] | [5] | [6] | [7] | [8] | [9] | [16] | [15] | [11] | [12] | [13] | [14]

COCCc1ccccn1
inactive: [1] | [2] | [3] | [4] | [5] | [6] | [7] | [8] | [9] | [16] | [15] | [11] | [12] | [17] | [13] | [14]

c1ccc(-c2nn[nH]n2)cc1
inactive: [1] | [2] | [3] | [4] | [5] | [6] | [7] | [8] | [9] | [16] | [15] | [11] | [13] | [14]

CC1(C)O[C@H]2CC(=O)OC[C@]23[C@H]2CC[C@@]4(C)[C@H](c5ccoc5)OC(=O)[C@H]5O[C@]54[C@]2(C)C(=O)C[C@@H]13
inactive: [1] | [2] | [3] | [4] | [5] | [6] | [8] | [9] | [16] | [15] | [18] | [19] | [10] | [11] | [12] | [17]

COP(=O)(O)OP(=O)(O)OC
inactive: [1] | [2] | [3] | [4] | [5] | [6] | [7] | [8] | [9] | [16] | [15] | [11] | [12] | [17] | [13]

COc1cc(OC)nc(O[C@H](C(=O)O)C(OC)(c2ccccc2)c2ccccc2)n1
inactive: [1] | [2] | [3] | [4] | [5] | [6] | [7] | [8] | [9] | [15] | [10] | [11] | [17] | [13] | [14]
